The results in this text go back to PubChem BioAssay.

The nature of assay [1]: P. berghei load reduction in hepatocytes – cell-based, HepG2, luciferase luminescence, HepG2 viability, primary screen (AID 624349).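 Further: 100% = mean of DMSO negative control wells on the same plate.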 Particulars: P. berghei liver stage in HepG2, luciferase luminescence, concentration not given here; parasite load remaining: stronger effect = lower value; viability: measured here: HepG2 viability without parasites.
Assay [2] is described as follows: EMT-state selective cytotoxicity in co-culture – imaging, PC-3E GFP, TEM4-18 mCherry, primary screen (AID 1345086;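 active means compounds killing one labelled cell type while sparing the other, by normalised counts and ratio limits, not self-fluorescent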;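 on all read-outs here: cells exposed to compound for 72 h before imaging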;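 on red/green cell ratio (normalised): normalised mesenchymal count divided by normalised epithelial count so high means epithelial killing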). Particulars: PC-3E GFP / TEM4-18 mCherry co-culture, imaging cell counts, at 1 µM; for red/green cell ratio (normalised): actives lie on both sides, counts scaled to control wells, 1 = unselective.
The nature of assay [3]: viability loss with induced miR-34 in A549 – imaging, A549 dox-inducible miR-34, nuclei and caspase counts, primary screen (AID 1347080;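 active means compounds whose cell count with miR-34 switched on is under 0.7 times the count with it off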). The note with it: A549 miR-34 inducible, Hoechst nuclei count, 48 h.
Setting [4] is: measured here: epithelial PC-3E GFP cell survival.
[5] abbreviates: measured here: mesenchymal TEM4-18 mCherry cell survival.
Where [6] appears, read: stronger effect = lower value, cell number ratio, induced over uninduced.
[7] abbreviates: measured here: relative caspase fold change +Dox/-Dox.
Where [8] appears, read: measured here: total cells with miR-34 induction, stronger effect = lower value.
Setting [9] is: measured here: total cells without miR-34 induction.

Several values for one entry are separate records, joined by “and”; a condition that tells them apart may be missing. Identical values can stand only once. Activity calls are given as the source filed them. Unless noted, no stated cut-off is given here; in the data, active means parasite load remaining mostly below about 12% (no sharp cut-off); inactive means mostly above about 10%. Bridge positions count the residues as written; N and C are the ends. Square brackets hold non-standard residues; d marks the D form. Peptide text beside a SMILES is read from it. * marks the point of attachment. Heptanoyl(6-Me) = CC(C)CCCCC(=O)*; Orn = NCCC[CH](N)C(=O)O; Dab = NCC[CH](N)C(=O)O

For the molecule `O=C1[C@H](CCC(O)c2ccc(F)cc2)[C@@H](c2ccc(O)cc2)N1c1ccc(F)cc1` (stereo partly specified), the parasite load remaining in assay [1] was 127% (inactive) and 58.1% (inactive). Moreover, the viability (usually a read-out of living cells in per cent, often relative to untreated cells) in assay [1] was 82.3% and 90.7%. Moreover, the red/green cell ratio (normalised) in assay [2] is 1.19 (inactive). The normalised cell number in assay [2] (setting [4]) came out at 0.87; in assay [2] (setting [5]), 1.03. In addition, the figures for the fold change in assay [3] (setting [6]) and in assay [3] (setting [7]) were 0.905 (inactive) and 1.79, respectively. Also, the cell count in assay [3] (setting [8]) was 11700; in assay [3] (setting [9]), 12900.

Take `O=C(O)C1=C(CSc2nnnn2CS(=O)(=O)O)CS[C@@H]2C(NC(=O)[C@H](O)c3ccccc3)C(=O)N12` (stereo partly specified): the parasite load remaining in assay [1] is 57.8% (inactive). In assay [1], the viability turned out to be 103%. Also, the red/green cell ratio (normalised) in assay [2] was 0.95 (inactive). Also, the normalised cell number in assay [2] (setting [4]) came out at 1.08; in assay [2] (setting [5]), 1.03. For the same molecule, the fold change in assay [3] (setting [6]) is 0.834 (inactive); in assay [3] (setting [7]), 4.26. Also, the cell count in assay [3] (setting [8]) is 10700; in assay [3] (setting [9]), 12900.

Turning to `CCCCCCCCCCCCCCCC(=O)OC[C@H](NC(=O)C(Cl)Cl)[C@H](O)c1ccc([N+](=O)[O-])cc1`, the parasite load remaining in assay [1] was 77.1% (inactive). Moreover, in assay [1], the viability was found to be 134%. The red/green cell ratio (normalised) in assay [2] is 1.04 (inactive). Besides, the normalised cell number was found to be 1.01 in assay [2] (setting [4]) and 1.06 in assay [2] (setting [5]). Moreover, the figures for the fold change in assay [3] (setting [6]) and in assay [3] (setting [7]) were 0.906 (inactive) and 2.23, respectively. Moreover, the cell count in assay [3] (setting [8]) came out at 10500; in assay [3] (setting [9]), 11500.

With `NC(Cc1c[nH]c2ccccc12)C(=O)O` (stereo unspecified), the parasite load remaining in assay [1] was 149% (inactive) and 37.9% (inactive). Further, the viability in assay [1] was 72.8% and 89.5%. The red/green cell ratio (normalised) in assay [2] is 1.24 (inactive). The normalised cell number was determined as 0.98 in assay [2] (setting [4]) and 1.22 in assay [2] (setting [5]). Also, the values for the fold change in assay [3] (setting [6]) and in assay [3] (setting [7]) were 0.933 (inactive) and 2.24, respectively. Moreover, the cell count stood at 11800 in assay [3] (setting [8]) and 12700 in assay [3] (setting [9]).

As for `CC(=O)OCC(=O)[C@@]1(OC(C)=O)[C@@H](C)CC2C3C[C@H](F)C4=CC(=O)C=C[C@]4(C)[C@@]3(F)[C@@H](O)C[C@@]21C` (stereo partly specified), the parasite load remaining in assay [1] is 202% (inactive). For the same molecule, the viability in assay [1] worked out at 105%. The red/green cell ratio (normalised) in assay [2] is 1.18 (inactive). Moreover, the normalised cell number in assay [2] (setting [4]) was determined as 1.13; in assay [2] (setting [5]), 1.34. For the same molecule, the results for the fold change in assay [3] (setting [6]) and in assay [3] (setting [7]) were 0.928 (inactive) and 4.21, respectively. In addition, the cell count in assay [3] (setting [8]) stood at 7220; in assay [3] (setting [9]), 7780.

For the molecule `CCC(C)C1NC(=O)C(CCN)NC(=O)C(NC(=O)C(CCN)NC(=O)C(NC(=O)C(CCN)NC(=O)CCCCC(C)C)C(C)O)CCNC(=O)C(C(C)O)NC(=O)C(CCN)NC(=O)C(CCN)NC(=O)C(C(C)CC)NC1=O` (stereo unspecified) ({Heptanoyl(6-Me)}-[Dab]T[Dab][Dab][Dab]II[Dab][Dab]T; lactam 4-C; configuration not given here), the parasite load remaining in assay [1] was 49.5% (inactive). For the same molecule, in assay [1], the viability turned out to be 98.1%. Moreover, the red/green cell ratio (normalised) in assay [2] is 0.79 (inactive). For the same molecule, the normalised cell number in assay [2] (setting [4]) was 1.14; in assay [2] (setting [5]), 0.9. Also, the fold change was 0.901 (inactive) in assay [3] (setting [6]) and 3.33 in assay [3] (setting [7]). Moreover, the cell count was found to be 12400 in assay [3] (setting [8]) and 13800 in assay [3] (setting [9]).

With `CC(=O)O[C@]1(C(C)=O)CCC2C3C=C(Cl)C4=CC(=O)CC[C@]4(C)C3CC[C@@]21C` (stereo partly specified), in assay [1], the parasite load remaining was 113% (inactive) and 26.4% (inactive). In addition, in assay [1], the viability is 84% and 106%. The red/green cell ratio (normalised) in assay [2] is 1.17 (inactive). The normalised cell number was 1.04 in assay [2] (setting [4]) and 1.21 in assay [2] (setting [5]). Also, the values for the fold change in assay [3] (setting [6]) and in assay [3] (setting [7]) were 0.904 (inactive) and 1.11, respectively. Besides, the cell count came to 9770 in assay [3] (setting [8]) and 10800 in assay [3] (setting [9]).

Regarding `CCCCC(=O)O[C@]1(C(=O)CO)CCC2C3CCC4=CC(=O)CC[C@]4(C)C3[C@@H](O)C[C@@]21C` (stereo partly specified), in assay [1], the parasite load remaining is 79% (inactive). For the same molecule, the viability in assay [1] was 98.3%. In addition, in assay [2], the red/green cell ratio (normalised) was 1.41 (inactive). Moreover, the normalised cell number was determined as 0.69 in assay [2] (setting [4]) and 0.97 in assay [2] (setting [5]). For the same molecule, the fold change in assay [3] (setting [6]) was 0.833 (inactive); in assay [3] (setting [7]), 3.05. For the same molecule, the values for the cell count in assay [3] (setting [8]) and in assay [3] (setting [9]) were 7620 and 9140, respectively.

As for `CN[C@@H]1[C@@H](O[C@H]2O[C@H](CO)[C@@H](N)[C@H](O)[C@H]2O)O[C@H]2C[C@@H](N)[C@H](O[C@H]3[C@H](O)[C@@H](O)[C@H](N)C[C@@H]3N)O[C@@H]2[C@@H]1O`, the parasite load remaining in assay [1] was 70.7% (inactive) and 61.8% (inactive). Besides, the viability in assay [1] is 108% and 98.4%. Moreover, in assay [2], the red/green cell ratio (normalised) is 1.38 (inactive). Further, the normalised cell number in assay [2] (setting [4]) worked out at 0.99; in assay [2] (setting [5]) it was 1.36. Moreover, the fold change in assay [3] (setting [6]) is 0.903 (inactive); in assay [3] (setting [7]), 5.22. Further, the cell count in assay [3] (setting [8]) stood at 12300; in assay [3] (setting [9]) it was 13600.

On to `CC(C)CC1NC(=O)C(CCCN)NC(=O)C(C(C)C)NC(=O)C2CCCN2C(=O)C(Cc2ccccc2)NC(=O)C(CC(C)C)NC(=O)C(CCCN)NC(=O)C(C(C)C)NC(=O)C2CCCN2C(=O)C(Cc2ccccc2)NC1=O` (stereo unspecified) (cyclo(FPV[Orn]LFPV[Orn]L); configuration not given here), for which the parasite load remaining in assay [1] was -0.175% (inactive). Also, in assay [1], the viability was 12.4%. The red/green cell ratio (normalised) in assay [2] was 0.94 (inactive). The normalised cell number amounted to 0.39 in assay [2] (setting [4]) and 0.37 in assay [2] (setting [5]). The figures for the fold change in assay [3] (setting [6]) and in assay [3] (setting [7]) were 0.889 (inactive) and 1.03, respectively. Moreover, the cell count worked out at 2080 in assay [3] (setting [8]) and 2340 in assay [3] (setting [9]).

As for `C[C@]12C=CC(=O)C=C1CCC1C2[C@@H](O)C[C@@]2(C)C1CC[C@]2(O)C(=O)COC(=O)CCC(=O)O` (stereo partly specified), the parasite load remaining in assay [1] is 61.5% (inactive). Further, in assay [1], the viability amounted to 98%. For the same molecule, the red/green cell ratio (normalised) in assay [2] was 0.99 (inactive). Moreover, the results for the normalised cell number in assay [2] (setting [4]) and in assay [2] (setting [5]) were 1.15 and 1.14, respectively. The fold change is 0.822 (inactive) in assay [3] (setting [6]) and 2.28 in assay [3] (setting [7]). The cell count came to 7880 in assay [3] (setting [8]) and 9580 in assay [3] (setting [9]).

Take `C[C@H]1O[C@@H](O[C@H]2[C@@H](O)C[C@H](O[C@H]3[C@@H](O)C[C@H](O[C@H]4CC[C@]5(C)C6CC[C@]7(C)[C@@H](C8=CC(=O)OC8)CC[C@]7(O)C6CC[C@@H]5C4)O[C@@H]3C)O[C@@H]2C)C[C@H](O)[C@@H]1O` (stereo partly specified): the parasite load remaining in assay [1] was 0.925% (inactive) and 0.995% (inactive). Also, the viability in assay [1] is 37.2% and 52.3%. Besides, in assay [2], the red/green cell ratio (normalised) is 0.46 (inactive). Also, the values for the normalised cell number in assay [2] (setting [4]) and in assay [2] (setting [5]) were 0.15 and 0.07, respectively. Besides, the fold change in assay [3] (setting [6]) is 0.424 (active); in assay [3] (setting [7]), 1.53. The cell count was 190 in assay [3] (setting [8]) and 450 in assay [3] (setting [9]).

Take `CO/N=C(/C(=O)N[C@@H]1C(=O)N2C(C(=O)O)=C(CSc3nc(=O)c(O)nn3C)CS[C@H]12)c1csc(N)n1`: the parasite load remaining in assay [1] was 147% (inactive) and 79.9% (inactive) and 62.4% (inactive). Also, in assay [1], the viability was 82.1% and 106% and 101%. Also, the red/green cell ratio (normalised) in assay [2] was 1.22 (inactive). For the same molecule, the values for the normalised cell number in assay [2] (setting [4]) and in assay [2] (setting [5]) were 1.02 and 1.24, respectively. The fold change in assay [3] (setting [6]) was 0.888 (inactive); in assay [3] (setting [7]), 3.26. In addition, the cell count was determined as 11700 in assay [3] (setting [8]) and 13200 in assay [3] (setting [9]).

Take `CCCCC/C=C/CCC(=O)N[C@H]1[C@H](Oc2c3cc4cc2Oc2ccc(cc2Cl)[C@@H](O[C@@H]2O[C@H](CO)[C@@H](O)[C@H](O)[C@H]2NC(C)=O)[C@@H]2NC(=O)[C@H](NC(=O)[C@@H]4NC(=O)[C@H]4NC(=O)C(Cc5ccc(c(Cl)c5)O3)NC(=O)[C@H](N)c3ccc(O)c(c3)Oc3cc(O)cc4c3)c3ccc(O)c(c3)-c3c(OC4O[C@H](CO)[C@@H](O)[C@H](O)[C@@H]4O)cc(O)cc3[C@@H](C(=O)O)NC2=O)O[C@H](CO)[C@@H](O)[C@@H]1O` (stereo partly specified): the parasite load remaining in assay [1] was 146% (inactive). In addition, the viability in assay [1] amounted to 99.2%. Further, the red/green cell ratio (normalised) in assay [2] was 1.02 (inactive). Further, the normalised cell number was 0.94 in assay [2] (setting [4]) and 0.96 in assay [2] (setting [5]). In addition, the fold change is 0.918 (inactive) in assay [3] (setting [6]) and 5.67 in assay [3] (setting [7]). Moreover, the cell count in assay [3] (setting [8]) was 12100; in assay [3] (setting [9]) it was 13200.
